For 110 compounds, INHIBITION results are on record in ChEMBL document CHEMBL4513216, “Probing the Open Global Health Chemical Diversity Library for Multistage-Active Starting Points for Next-Generation Antimalarials” (ACS Infect Dis, 2020).

Hit rate of the full screen: of about 69,000 compounds, about 8,600 (12%) showed an effect of 50% or more. This excerpt belongs to a sample that is enriched for strong results.

The subject of this experiment is Plasmodium berghei. In words: Screen against P. berghei liver stage (PbLuc), transformed with Luciferase, at 10uM. The format is functional, HepG2. Conditions: tested at 10 uM.
Turning to `CCc1nc(CN(C)c2nccc(N3CCCC(O)C3)n2)no1` (stereo not given), the INHIBITION is recorded as 20.3%. Turning to `O=C(N[C@@H]1CN(Cc2ccccc2)C[C@@H]2CCCO[C@@H]21)C1CC1`, the INHIBITION is on record as 6.38%. The same measure for `COc1ccc(C(C)N2CCC(NS(C)(=O)=O)CC2)cc1Cl` (stereo not given): 57.3%; for `O=C(c1ccc(Cn2ccccc2=O)o1)N1CCSCC1`: 20.45%; for `Cc1nn(C)c(N(C)C)c1CNCc1cccnc1`: 40.7%. Regarding `O=C(c1ccnn1COc1ccc(Cl)cc1)N1CCOCC1`, the INHIBITION is listed as 50.8%.

Take `c1cncc(-c2ccc3c(c2)CCC32CCN(Cc3nccs3)CC2)c1`: the INHIBITION is 57.1%.

Regarding `O=C(c1ccc[nH]1)N1CCO[C@]2(CCC[C@@H]2COc2cccnc2)C1`, the INHIBITION is -34.7%. The same measure for `Cc1nn(C)c2nc(NC(C)c3nnn[nH]3)sc12` (stereo not given): 1.24%; for `CC(Cn1ccnc1)NC(=O)Cc1ccc2c(c1)OCCO2` (stereo not given): -21.8%. `CC(NC(=O)NCCCO)c1ccc2c(c1)OCCO2` (stereo not given): the INHIBITION is on record as 52.1%.

Consider `CC(C)CN1C[C@@H]2C[C@H](C(=O)Nc3cccnc3)[C@H](C1)O2`, for which the INHIBITION came to 2.27%. Consider `Cn1cc(CN2CCC3(CC2)CC(c2ccncc2)C(=O)N3)cn1` (stereo not given), for which the INHIBITION is listed as 36.4%.

`COc1ccc(C[C@H]2CN(C(=O)c3cnoc3)CC[C@@H]2OC)cc1`: the INHIBITION is -50.4%. With `c1cnc(N2CCC3(CCN(Cc4ccncc4)CC3)CC2)nc1` the figure was 21.6%; with `CC(=O)Cc1c(C)nn(-c2cncc(C(N)=O)c2)c1C`, -27.5%; with `CN1CCC(N(C)C(=O)CSc2ccc(F)c(F)c2)C1=O` (stereo not given), -0.897%. The same measure for `CC(=O)Nc1cccc2c1ccn2CC(=O)NC(C)C`: 22%. Regarding `NC(=O)c1cc2c(nc1N)CCN(C(=O)C1CCCCC1)C2`, the INHIBITION is 62.9%. With `CN(C)S(=O)(=O)N1CCCC1c1cccc(-n2ccnc2)n1` (stereo not given) the figure was 33.7%. The same measure for `CCc1nnc2n1CCN(Cc1cccc3c1OCCO3)C2`: 50.35%; for `O=C(c1cnc(NCC2CCCO2)c(Cl)c1)N1CCCCC1` (stereo not given): 32.2%; for `Cc1nc2ccc(C(=O)N3CCN(CCO)[C@@H]4CS(=O)(=O)C[C@@H]43)cc2o1`: 22.3%. With `NC(=O)NC1CCN(Cc2ccccc2OCC(F)(F)F)CC1` the figure was 6.7%; with `CCCc1c(C2CCOC(C)(C)C2)nc(N)c(C#N)c1-c1cnn(C)c1` (stereo not given), 4.15%. On to `Cc1ncc2c(n1)CN(Cc1nc3c(F)cccc3[nH]1)CC2`, for which the INHIBITION amounted to 0.902%. The same measure for `Cc1nc(-c2ccc(C(=O)O)cc2)cc(C2CCCN(C(C)C)C2)n1` (stereo not given): 41.2%; for `c1cc2cc[nH]c2c(CC2CN(Cc3cncs3)C2)n1`: -0.232%; for `CCn1nc(C)c(C(C)NC(=O)c2cnc(N(C)C)nc2C)c1C` (stereo not given): 10.3%. With `CCc1nc(N2CCN(c3ncccc3C#N)CC2)c2cnn(C)c2n1`, the INHIBITION was 53.7%.

As for `CCCC(NC(=O)c1cc(C)c(F)cc1F)c1nnn[nH]1` (stereo not given), the INHIBITION worked out at 58.5%. Consider `Cc1nc(C)n(CC2CCCN2CCc2ccncc2)n1` (stereo not given), for which the INHIBITION is given as -21.985%. In the case of `N#CCCSc1sc2c(O)cc(O)nc2c1C#N`, the INHIBITION is 38.2%.

Turning to `COc1ccc(OC)c(CN2CCCCCC2c2cccs2)c1` (stereo not given), the INHIBITION is 50.5%. With `CC(C)CN1C(=O)CC[C@H]2CN(C(=O)Cn3ccccc3=O)CC[C@H]21` the figure was 45.8%; with `CCN(Cc1ccncc1)C1CCN(c2ccccc2)C1=O` (stereo not given), -13.1%. The same measure for `CN(Cc1cccc(F)c1)C(=O)CN1CCOC(Cn2cncn2)C1` (stereo not given): 37.9%; for `CCCNCc1cn(C)nc1-c1cccnc1`: 2.74%; for `CN(C)CCO[C@H]1CN(Cc2ccc3c(c2)OCO3)[C@@H]2COC[C@H]12`: 33%. With `Cc1nc(NCC2CC2)nc2c1COCC21CCNC1` (stereo not given) the figure was 38.1%. On to `CC(=O)N1CCN(CCNC(=O)c2nc3ccccc3c(=O)[nH]2)CC1`, for which the INHIBITION is -96.2%. Turning to `CCC1=N[C@@]2(CC[C@@H]3CN(Cc4ccc(C)cc4)C[C@@H]32)C(=O)N1C`, the INHIBITION was found to be 34.9%.

As for `CNc1nccc(-c2cn(C)nc2C)n1`, the INHIBITION came out at 29.4%. The same measure for `COCCN1CCN(c2ccc(C)nn2)Cc2ccc(C)nc21`: 51.2%; for `CC(C)(CN)NS(=O)(=O)c1c(F)cccc1F`: -4.62%; for `Cc1nc(CN2CCCc3cc(OC(F)(F)F)ccc32)oc1C`: 37.9%. For the compound `Cc1n[nH]c(C2CN(CC(=O)NCCc3ccccc3C)CCO2)n1` (stereo not given), the INHIBITION was determined as 43.1%. The same measure for `CCc1nc2n(n1)CC(NCC(=O)Nc1oc(C)c(C)c1C#N)CC2` (stereo not given): -13.5%. The same measure for `CCOC(=O)N1CCN(C(=O)CCn2cccc2)CC1`: 35%; for `Cc1noc(C)c1C(=O)NCC(c1ccsc1)N(C)C` (stereo not given): -38.7%; for `CC(C)C1CN(C(=O)c2cn3ccccc3n2)CCCN1CC1CC1` (stereo not given): 47.6%. The same measure for `CCN1CCC2(CC1)OCCN2C(=O)c1cc(Cl)c(OC)c(Cl)c1`: 59.5%. For `CC(C)(C)n1cc(C(=O)N2CCN(Cc3ccncc3)CC2)cn1`, the INHIBITION was found to be 24.15%. With `O=C(Cc1ccccn1)N1CCN(C(=O)CC2CCCCC2)CC1` the figure was 13.6%.

With `COc1cccc2c1OCC(CNC(=O)Cc1c(C)nc(N)nc1C)C2` (stereo not given), the INHIBITION stood at -13%. Take `Cc1nccn1-c1cccc(C2CCCN2)n1` (stereo not given): the INHIBITION was -2.09%. In the case of `CC(=O)N1CCCN(C(=O)c2ccc(Cn3ccccc3=O)o2)CC1`, the INHIBITION was 19.45%. With `c1cc(CN2CCO[C@H]3[C@H](OCC4CCOCC4)CC[C@@H]32)co1` the figure was -34.9%; with `COCCN1CCC2(CC1)CN(C(=O)c1cccs1)CCO2`, -23.3%. The same measure for `CC(C)C(NC(=O)NCc1cccnc1N(C)C)c1cccs1` (stereo not given): 17.5%; for `CC(C)(C)CC(=O)NS(=O)(=O)c1ccc(F)cc1C(F)(F)F`: -15.5%; for `CN(C)CCNC(=O)[C@H]1C[C@H]2CN(C(=O)NC3CCCC3)C[C@@H]1O2`: 6.83%. The same measure for `COCCCNCc1cc(O)c2cc(C)cc(C)c2n1`: 51.2%; for `O=C(NCCc1ccccc1)N1CC[C@@H]2CNS(=O)(=O)[C@@H]2CC1`: 23.1%.

For `COc1cccc(NC(=O)N2CC[C@@H]3CN(C)S(=O)(=O)[C@@H]3CC2)c1`, the INHIBITION was found to be 55.4%. The same measure for `CCc1n[nH]c(C2CN(C(=O)c3cscn3)CCO2)n1` (stereo not given): -23.9%; for `COCCN1CCc2cc(C(=O)NC(C)C)c(NCC3CC3)nc2CC1`: 70.8%.

On to `Cc1cc(CN2CCN(c3ccc4nncn4n3)CC2)no1`, for which the INHIBITION was 26.5%. With `Cc1[nH]ncc1CCCNC(=O)N1CCCC(c2nncn2C)C1` (stereo not given) the figure was -29.8%. With `O=C(Cc1ccccc1)N1CC[C@@H]2CNS(=O)(=O)[C@@H]2CC1`, the INHIBITION came to 54.1%.

As for `Cc1nc(-c2ccc(Cl)s2)sc1C(=O)NCCCC(N)=O`, the INHIBITION was -102.2%. The same measure for `OCCN1CCCCC1C1OCCO1` (stereo not given): -45.2%; for `CN1C(=O)C(c2cccnc2)CC12CCN(CCO)CC2` (stereo not given): -7.24%; for `O=C1COC2(CCN(Cc3cccs3)CC2)CN1c1cccnc1`: 10.7%.

Consider `Cn1cc(NC(=O)CCc2ccsc2)ccc1=O`, for which the INHIBITION is on record as 59.3%. In the case of `COc1ccc(CNC(C)Cn2cccn2)cc1OC` (stereo not given), the INHIBITION amounted to 27.8%.

Take `CC(C)(CO)CNC(=O)c1cc(-c2cc[nH]n2)n2ccccc12`: the INHIBITION worked out at 41.2%. The same measure for `Cc1nc(C)n(CC2CCCN2c2ncnc3sccc23)n1` (stereo not given): -3.81%.

`CN1CCNC(=O)C12CCN(Cc1ccco1)CC2`: the INHIBITION amounted to 36.9%. The same measure for `COc1cccc(Nc2nc(C3CCCNC3)c3ccccn23)c1` (stereo not given): -23.425%. With `C/C(Cl)=C/CNC(=O)C1CCC2(CC1)CN(C)C(=O)c1ccccc1O2` (stereo not given) the figure was 7.96%. The same measure for `CCCC(=O)N(CCN1CCOCC1)c1nc2c(OC)ccc(C)c2s1`: -0.473%.

On to `O=C(CC1CCC2(CC1)CCN(Cc1cccnc1)CC2)N1CC=CC1`, for which the INHIBITION was determined as -4.32%.

`O=C(NC1CC1)[C@H]1C[C@H]2OCC[C@H]2N(CC2CCOCC2)C1`: the INHIBITION is given as 25.4%. The same measure for `Cc1ccc(CCC(=O)N2CCCC(c3cc(C(N)=O)[nH]n3)C2)cc1` (stereo not given): 48.1%. Turning to `Cc1cc(N2CCN(C(=O)Cc3c(C)nc(C)[nH]c3=O)CC2)cc(C)n1`, the INHIBITION is reported as 14.9%.

`CC(=O)Nc1ccc(CC(=O)N2CC(S(=O)(=O)C3CCCCC3)C2)cc1`: the INHIBITION is recorded as 13.1%. With `OCCN1CCN(Cc2coc(-c3ccccc3Cl)n2)CC1` the figure was -113%; with `Cc1cnc(C)c(-c2cc(O)c3c(c2)CN(c2nccs2)CCO3)n1`, 28.5%. As to `CCn1cc(N)c(-c2nnc3n2CCCC3)n1`, the INHIBITION was determined as 21.9%. Turning to `Cc1cc(Cc2ccccc2)cc(C2CCCNC2)n1` (stereo not given), the INHIBITION is 28.5%. The same measure for `COc1ccc(C[C@H]2CN(C(=O)c3cscn3)CC[C@@H]2OC)cc1`: 22.3%; for `Fc1ccc(-c2cnc(C3CCNCC3)cn2)cc1`: 37.85%; for `CS(=O)(=O)N1CC[C@H]2O[C@H](C(=O)NCCc3ccccn3)CC[C@H]21`: 54.7%. With `COc1ccc2c(c1)C(C(=O)N(C)CCCc1nccn1C)CC(=O)N2` (stereo not given) the figure was 23%. Regarding `COc1ccc(OC2CCN(c3ccncc3)CC2)cc1`, the INHIBITION is 55.1%. With `COC(=O)NCC(=O)NC1(C)CCc2ccccc2C1` (stereo not given), the INHIBITION is 7.3%.

Consider `CC1CCCN(c2ccccc2OCC(=O)NC2CC2)C1` (stereo not given), for which the INHIBITION was 42.6%. With `COc1ccc(F)c(CN2CCCC(O)(CNCc3ccon3)C2=O)c1` (stereo not given) the figure was 52%; with `COCCNc1nc2c(c(NCCc3cccs3)n1)CCNCC2`, 28%. The same measure for `C[C@H](NC(=O)c1cccc(CCC(C)(C)O)c1)C(N)=O`: 10.3%; for `O=C(C1CCC1)N1C[C@@H]2CCN(c3cccnc3)C[C@@H]2C1`: 5.96%; for `Cc1cc(C)cc(C(=O)NCc2ncnn2C)c1`: 57.2%. The same measure for `CC(C)[C@H](N)c1nnc(SCC(=O)Nc2ccc(Br)cc2)o1`: 25.3%.

In the case of `Cc1ccc(CNC(=O)CN2CCCC(Cn3cncn3)C2)cc1` (stereo not given), the INHIBITION is 31.8%. The same measure for `COCCN1CC=C(c2cccc(OC)c2)CC1`: -6.72%; for `Cn1c(-c2ccc(F)cc2)cn2cc(C(=O)N3CCC(N)C3)nc2c1=O` (stereo not given): 24.4%; for `CN(C)C(=O)C1(c2cnccn2)CCCN1C(=O)Cc1ccsc1` (stereo not given): 41%. In the case of `Cc1noc(C)c1C(=O)N1C[C@@H]2CC[C@H]1CN(c1cnccn1)C2`, the INHIBITION is on record as -39.2%. The same measure for `CCCS(=O)(=O)N1C[C@H]2CC[C@@H](C1)N(Cc1cscn1)C2=O`: 53.3%.
